Test results: PubChem BioAssay (NCI)
This is part of a sample that, as a whole, favours compounds with a hit. Of some 79,000 tested, about 15% had one in any assay. Activity calls are given as the source filed them. Cut-off read from the data, not from the text of the source: active = growth inhibition above about 70%; inactive = the rest.

assay: NCI Yeast Anticancer Drug Screen. Data for the cln2 rad14 strain (AID 165);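 note: 0% = growth equal to vehicle treated cultures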; conditions: S. cerevisiae cln2 rad14 strain, at 5.0 µM (retest, dose inferred, filed as 0.5), active compounds read high
Outline: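 cln2 rad14 yeast strain; compound exposure; growth inhibition read vs vehicle controls.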

Row | SMILES | growth inhibition
1 | COc1cccc2c1C(=O)c1c(O)c3c(c(O)c1C2=O)C[C@@](O)(C(C)=O)C[C@@H]3OC1CC(O)C(O)C(C)O1 (stereo partly drawn) | 46% (inactive)
2 | COc1cccc2c1C(=O)c1c(O)c3c(c(O)c1C2=O)C[C@@](O)(C(C)=O)C[C@@H]3OC1CC(N(C)C)C(O)C(C)O1 (stereo partly drawn) | 96% (active)
3 | C[N+]1(C)CCC(c2ccccc2)(c2ccccc2)C(=O)C1 | -9% (inactive)
4 | CC[C@@]1(OC(=O)C(N)CCCCN)C(=O)OCc2c1cc1n(c2=O)Cc2cc3ccccc3nc2-1 (stereo partly drawn) | 13% (inactive)
5 | CCN(CCO)CCNc1ccc(C)c2sc3ccccc3c(=O)c12 | 21% (inactive)
6 | NC(=O)SCC(=O)NNc1ccccc1 | 11% (inactive)
7 | CCN(CC)c1ccc(C(=C2C=CC(=[N+](CC)CC)C=C2)c2ccc(N(CC)CC)cc2)cc1 | 97% (active)
8 | Nc1ncnc2c(C3OC(CO)C(O)C3O)scc12 (stereo not drawn) | 21% (inactive)
9 | Nc1ccc(Cn2ccc3c4c(N)nc(N)nc4ccc32)cc1 | 6% (inactive)
10 | Cc1n(CC(C)C)c2c([n+]1C)C(=O)c1ccccc1C2=O | 21% (inactive)
11 | c1ccc(Cc2cc3ccccc3c3ccccc23)cc1 | 16% (inactive)
12 | Nc1nc(N)c2c(Cl)c(CNc3ccc(Cl)c(Cl)c3)ccc2n1 | 46% (inactive)
13 | C=C1CC2(CC(c3ccccc3OC)OC(c3ccccc3OC)C2)OC1=O (stereo not drawn) | 23% (inactive)
14 | O=[N+]([O-])c1c(Cl)nc2ccccn12 | 2% (inactive)
15 | C/C(=N\NC(=S)N1CCN(c2ccccn2)CC1)c1nccs1 | 52% (inactive)
16 | Clc1nc(Cl)c(Cl)c(Cl)n1 | 11% (inactive)
17 | COc1ccc(COc2ccc(C(=O)CCN3CCOCC3)cc2)cc1 | 40% (inactive)
18 | O/N=C/c1cc(I)c(O)c(I)c1 | 99% (active)
19 | COC1OC2COC(c3ccccc3)OC2C(O)C1OS(=O)(=O)c1ccc(C)cc1 (stereo not drawn) | -10% (inactive)

Row | SMILES | growth inhibition
20 | C=C1CC2(CC(c3ccccc3C)OC(c3ccccc3C)C2)OC1=O (stereo not drawn) | 83% (active)
21 | Cc1ccc2c(c1)C1(C)OC(C=CC1=O)O2 (stereo not drawn) | 82% (active)
22 | COc1cc(OC)c(OC)cc1/C=C\c1ccnc2ccccc12 | 18% (inactive)
23 | Cc1n(Cc2ccccc2)c2c([n+]1C)C(=O)c1ccccc1C2=O | 34% (inactive)
24 | O=[N+]([O-])c1cc2c(cc1S(=O)(=O)O)C1C(C3C2C2(Cl)C(Cl)=C(Cl)C3(Cl)C2(Cl)Cl)C2(Cl)C(Cl)=C(Cl)C1(Cl)C2(Cl)Cl (stereo not drawn) | 34% (inactive)
25 | CCOC(=O)Nc1c(C)cc(C)c(Br)c1C | 0% (inactive)
26 | COc1cc2c(c(OC)c1OC)-c1ccc(SC)c(=O)cc1C(NC(=O)c1ccccc1)CC2 (stereo not drawn) | 11% (inactive)
27 | CCCCCCCCCCS(=O)CC(CO)NC(=O)/C=C/c1c(C)[nH]c(=O)[nH]c1=O (stereo not drawn) | 34% (inactive)
28 | C/C(N=NC(=S)N1CCCCCC1)=C1\C=CC=CN1O | 19% (inactive)
29 | Cc1cc(NCCCCCCCNc2cc(C)nc3cc([N+](=O)[O-])ccc23)c2ccc([N+](=O)[O-])cc2n1 | 14% (inactive)
30 | CC1CC[P+](c2ccccc2)(c2ccccc2)c2c1ccc1ccccc21 (stereo not drawn) | 30% (inactive)
31 | O=C1C(Cl)=C(N2CCN(C3=C(Cl)C(=O)c4ccccc4C3=O)CC2)C(=O)c2ccccc21 | 14% (inactive)
32 | CCN1CCC(O)(c2ccc(Oc3ccccc3)cc2)C(C(=O)c2ccc(Oc3ccccc3)cc2)C1 (stereo not drawn) | 18% (inactive)
33 | Cc1ccc(NCCN(C)C)c2c(=O)c3cc(O)ccc3sc12 | 15% (inactive)
34 | COc1ccc2nc(C)cc(NCCCCCCCCCNc3cc(C)nc4ccc(OC)cc34)c2c1 | -11% (inactive)
35 | Cc1n(-c2ccccc2)c2c([n+]1Cc1ccc([N+](=O)[O-])cc1)C(=O)c1ccccc1C2=O | 1% (inactive)
36 | CC1(O)Cc2c(O)c3c(c(O)c2CC1O)C(=O)C=CC3=O (stereo not drawn) | 7% (inactive)
37 | c1ccc(C2=NC(c3ccccc3)=NS(S3=NC(c4ccccc4)=NC(c4ccccc4)=N3)=N2)cc1 (stereo not drawn) | 20% (inactive)
38 | CC[C@](O)(CC(=O)O[C@H]1C(=O)O[C@@H]2C[C@H]3C(C)=CC(=O)[C@@H](O)[C@]3(C)[C@H]3[C@@]4(O)OC[C@]32[C@@H]1[C@@H](C)[C@H]4O)C(C)C | 58% (inactive)
